Results taken from ChEMBL document CHEMBL4513158, “CO-ADD screening of RKDF (India) compounds”.
Results with a measured potency or affinity are listed apart.

Legend:
[1] = tested on: Staphylococcus aureus; conditions: Concentration 32 ug.mL-1; ASSAY_TEST Inhibition of Bacterial Growth; detection method Absorption (OD600); MEDIA CAMHB; plate type 384well; NBS; CORNING #3640; time 18 hr
[2] = tested on: Escherichia coli; conditions: Concentration 32 ug.mL-1; ASSAY_TEST Inhibition of Bacterial Growth; detection method Absorption (OD600); MEDIA CAMHB; plate type 384well; NBS; CORNING #3640; time 18 hr

Compound: CN(C)C(=N)NC(=N)N.Cl [METFORMIN HYDROCHLORIDE]
- Inhibition [1]: 23.29%

Compound: C=C[C@H]1[C@H](O[C@@H]2O[C@H](CO)[C@@H](O)[C@H](O)[C@H]2O)OC=C2C(=O)OCC[C@]21O [SWERTIAMARIN]
- Inhibition [1]: 25.69%
- Inhibition [2]: 13.89%
